The text below walks through data of PubChem BioAssay AID588397 (National Center for Advancing Translational Sciences (NCATS), 2011).

Values joined by “and” are separate entries in the source; they are usually repeats but may differ in a detail not shown here. Equal entries are not always repeated. Among all 1,300 compounds or so, about 1,000 (77%) were called active. Another 7% or so got no clear call; they are omitted. Calls follow the shape of the dose curve; as a rule, active = well fitted inhibition curve with a large enough effect; inconclusive = small, poorly fitted or top-dose-only effect; inactive = no such curve, though single readings can be large or run the other way. So high a share suggests a set chosen from earlier hits. The list shows a part of the results.
% is scaled to controls: 0 for no effect and ±100 for the full control effect; potency is read from the fitted curve at half-maximal effect.

This assay can be described thus: qHTS of small molecules that selectively kill Giardia lamblia: Hit Validation.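 Also: viability measured as ATP content by luminescence so killing lowers signal; trophozoites exposed to compounds for 48 h anaerobically at 37 °C; nearly all actives have a fitted effect of over 65% in size.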 The following applies: Giardia lamblia trophozoite viability, dose-response; series mostly up to 38.3 µM; activity change, negative = killing: at the top concentration. The procedure, abridged:
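HTS viability screen: compound-treated trophozoites (100 cells/well) are kept anaerobic at 37 deg C for 48 hrs, and surviving cells are detected through ATP-dependent luminescence.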
In general terms: In qHTS, concentration-response curves come from the screen itself.
Regarding `COC(=O)[C@]1(Cc2ccccc2)N[C@H](CN(C)C(=O)c2ccccc2)[C@@H]2C(=O)N(C)C(=O)[C@@H]21`, the “activity change, negative = killing” value is -1.17% (inactive).
`O=[N+]([O-])c1cc2cccnc2c2ncccc12`: the Potency was 1.83 µM (active).
The same measure, in the same setting: then `CC(C)N1CCc2c(sc(NC(=O)c3cc4cc([N+](=O)[O-])ccc4s3)c2C(N)=O)C1`, with 2.59 µM (active).
`Clc1ccc2oc(-c3ccccc3)cc(=NCCCN3CCOCC3)c2c1`: the Potency is 0.818 µM (active).
For the compound `CN=C1C=C/C(=N/N=c2\ccn(O)cc2C)C=C1C`, the Potency is 1.45 µM (active).
On the same count and under the same terms, then `Cc1ccc(C)c(N2CCN(C(=S)Nc3ccc4nc(N5CCN(C)CC5)cc(C)c4c3)CC2)c1`, with 1.3 µM (active).
Take `O=C(COc1cccnc1[N+](=O)[O-])NCCc1ccc(Cl)cc1`: the Potency was 3.65 µM (active).
Consider `COc1ccc(S(=O)(=O)N2CCN(C(=O)c3ccc([N+](=O)[O-])o3)CC2)cc1`, for which the Potency was 1.3 µM (active).
For the compound `O=C(/C=C/c1ccc([N+](=O)[O-])s1)N1CCCCC1`, the Potency was 1.45 µM (active).
Turning to `Cc1cccc(NC(=O)c2ccc([N+](=O)[O-])s2)c1C`, the Potency is 3.26 µM (active).
Turning to `CCNc1nc(NCC)nc(-n2nc(C)cc2C)n1`, the “activity change, negative = killing” value is -58.2% (inactive).
On to `O=[N+]([O-])c1ccc(COn2nnc3ccccc32)cc1`, for which the Potency is 1.63 µM (active).
As for `N#Cc1c(Nc2ccccc2)[n+]([O-])c2ccc(Cl)cc2[n+]1[O-]`, the Potency is 1.63 µM (active).
In the case of `COc1cc2nc(CN(C)Cc3ccc(C(C)(C)C)cc3)[nH]c(=O)c2cc1OC`, the Potency was 5.16 µM (active).
Take `O=C(Nc1ncc([N+](=O)[O-])s1)c1ccco1`: the Potency is 0.818 µM (active).
For `O=[N+]([O-])c1ccc(CSc2nnc(-c3cnccn3)o2)cc1`, the Potency is 2.31 µM (active).
For the compound `CCCNC(=O)Cn1c(=O)n(C)c2ccccc21`, the “activity change, negative = killing” value was 2.52% (inactive).
In the case of `O=c1[nH]c(=O)c2cc([N+](=O)[O-])cc([N+](=O)[O-])c2[nH]1`, the Potency is 4.1 µM (active).
The same measure, in the same setting: then `COc1ccc2nc(C)cc(N/N=C/c3ccc(F)cc3)c2c1`, with 1.16 µM (active); and `CNc1nnc(-c2ccc(N(C)C)cc2)s1`, with 3.26 µM (active).
Regarding `COc1cc(C(=O)/C=C/c2cccnc2)c([N+](=O)[O-])cc1OC`, the Potency was 4.6 µM (active).
Regarding `C[n+]1ccnc2ccccc21`, the Potency is 2.59 µM (active).
On the same count and under the same terms, then `NCCCn1c(C(=O)c2cc(Cl)c(N)c(Cl)c2)c2ccc([N+](=O)[O-])cc2[n+]1[O-]`, with 1.63 µM (active); and `CCCCC(CC)C(=O)Nc1ncc([N+](=O)[O-])s1` (stereo unspecified), with 0.23 µM (active).
As to `COc1ccccc1NCCC(=O)OCC(=O)NC1CCCCCC1`, the “activity change, negative = killing” value was -3.6% (inactive).
`CCOc1ccccc1C(=O)Nc1ccc2nc(N3CCN(c4ncccn4)CC3)cc(C)c2c1`: the Potency was 3.26 µM (active).
For `CC1CC(C)CN(C(=O)/C=C/c2ccc([N+](=O)[O-])s2)C1` (stereo unspecified), the Potency is 4.6 µM (active).
On to `O=c1[nH][nH]c(-c2ccccc2)c1C=Nc1ccc(OC(F)(F)F)cc1`, for which the “activity change, negative = killing” value was -6.83% (inactive).
`COC(=O)c1ccccc1NC(=O)N1c2ccccc2Sc2ccccc21`: the Potency is 0.918 µM (active).
For the compound `O=[N+]([O-])c1ccccc1S(=O)(=O)Oc1ccccc1/C=N/n1cnnc1`, the Potency was 2.05 µM (active).
As for `O=C(Nc1ccc(N2CCCCC2)cc1)c1ccc([N+](=O)[O-])o1`, the Potency was 3.26 µM (active).
For `Cc1ccc(NC(=O)c2ccc([N+](=O)[O-])o2)cc1C`, the Potency was 0.46 µM (active).
For `O=C(Nc1ccc(-c2cn3ccccc3n2)cc1)c1ccco1`, the Potency is 8.18 µM (active).
`Cn1cc([N+](=O)[O-])c(C(=O)Nc2sc3c(c2C#N)CCC3)n1`: the Potency was 2.31 µM (active).
Consider `COc1ccccc1S(=O)(=O)Cc1ccc(C(=O)NCC(OC)OC)o1`, for which the “activity change, negative = killing” value is 11.7% (inactive).
On the same count and under the same terms, the value for `COc1cc2c3c(c1OC)C1(C=CC(=NNC(N)=O)C=C1)CC3N(C(C)=O)CC2` (stereo unspecified) was 8.72% (inactive).
For the compound `Cc1cccc(NC(=O)c2ccc([N+](=O)[O-])o2)c1`, the Potency is 0.729 µM (active).
Still for that read-out and setting: the value for `NCCCn1c(C(=O)c2ccc(Cl)cc2)c2ccc([N+](=O)[O-])cc2[n+]1[O-]` was 3.26 µM (active).
Same read-out and setting: the value for `CC1CCCCC1NC(=O)COc1cccnc1[N+](=O)[O-]` (stereo unspecified) was 2.31 µM (active).
`Cc1cc(C2=NNC(=NC3CC3)SC2)c(C)n1-c1ccccc1F`: the Potency was 1.45 µM (active).
Regarding `Cc1[nH]c2ccccc2c1C(=O)C(C)OC(=O)c1ccc([N+](=O)[O-])o1` (stereo unspecified), the Potency was 1.83 µM (active).
As to `COc1cccc2sc(N3CCN(C(=O)c4ccc([N+](=O)[O-])o4)CC3)nc12`, the Potency was 2.05 µM (active).
With `O=C(CCS(=O)(=O)Cc1ccccc1)Nc1ncc([N+](=O)[O-])s1`, the Potency was 0.65 µM (active).
Consider `CCc1ccc2nc3sc(C(=O)O)cc3cc2c1`, for which the Potency is 10.3 µM (active).
For `N#Cc1sc(NCc2cccc(Cl)c2)nc1Cl`, the Potency was 23.1 µM (active).
On the same count and under the same terms, then `N#C/C(=C/c1ccc(O)c([N+](=O)[O-])c1)C(=O)Nc1ccccc1`, with 3.26 µM (active).
Turning to `C[C@@H]1CN([C@H](C)CO)C(=O)c2cc(NC(=O)Nc3ccc4c(c3)OCO4)ccc2O[C@H]1CN(C)Cc1ccncc1`, the “activity change, negative = killing” value is -43.5% (inactive).
As to `CC(Oc1cccnc1[N+](=O)[O-])C(=O)Nc1cccc(Cl)c1` (stereo unspecified), the Potency was 3.65 µM (active).
Still for that read-out and setting: the value for `CCN(CC)CCCC(C)Nc1cc(/C=C/c2ccccc2Cl)nc2cc(Cl)ccc12` (stereo unspecified) was 3.26 µM (active).
As for `COc1cc(/C=C/c2ccc3cccc(OC)c3n2)c(O)c([N+](=O)[O-])c1`, the Potency is 1.63 µM (active).
Consider `Cc1oc2c(c1C(=O)N1CCOCC1)C(=O)c1ccccc1C2=O`, for which the Potency is 3.26 µM (active).
As for `O=c1c(-c2ccc(F)cc2)coc2cc(O)ccc12`, the Potency was 0.918 µM (active).
On the same count and under the same terms, then `O=C(N=Nc1c(O)[nH]c2ccccc12)c1cccs1`, with 3.65 µM (active); and `O=C(Nc1ccc(N2CCN(C(=O)c3ccccc3)CC2)cc1)c1ccc([N+](=O)[O-])o1`, with 0.818 µM (active).
On the same count and under the same terms, then `CCOC(=O)c1c(C)[nH]c(C)c1S(=O)(=O)N1CCN(c2ccc([N+](=O)[O-])cc2)CC1`, with 7.29 µM (active).
As for `CCc1ccc(-c2nc3c(=O)n(C)c(=O)nc-3n(CC)n2)cc1`, the Potency was 0.183 µM (active).
Consider `COc1cccc(NC(=O)COc2cccnc2[N+](=O)[O-])c1`, for which the Potency is 4.6 µM (active).
Turning to `N#C/C(=C\c1ccc(O)c([N+](=O)[O-])c1)c1nc2ccccc2s1`, the Potency was 1.83 µM (active).
Still for that read-out and setting: the value for `O=[N+]([O-])c1ccc(-c2nc(C(Cl)Cl)c3ccccc3n2)cc1` was 1.3 µM (active); that for `CCN(CC)C(=O)Cn1cc([N+](=O)[O-])cc1[N+](=O)[O-]` was 0.46 µM (active); that for `CS(=O)(=O)N1CCN(c2ccccc2NC(=O)c2ccc([N+](=O)[O-])o2)CC1` was 1.3 µM (active).
On the same count and under the same terms, then `O=C(Nc1ccc2c(c1)OCCO2)c1ccc(Br)o1`, with 5.16 µM (active).
Regarding `O=C(COc1cccnc1[N+](=O)[O-])Nc1ccc(F)cc1`, the Potency was 5.79 µM (active).
Take `Cc1cc(N/N=C/c2ccc([N+](=O)[O-])o2)nc2ccccc12`: the Potency was 1.83 µM (active).
For the compound `COc1cccc2c1C(CO)N1C(C#N)C3CC(C(=O)O)C(C1C2)N3C` (stereo unspecified), the Potency was 1.16 µM (active).
Consider `NC(=O)c1c(NC(=O)c2ccc([N+](=O)[O-])o2)sc2c1CCCC2`, for which the Potency is 0.65 µM (active).
Take `NCCCn1c(C(=O)c2cc(Cl)c(N)c(Cl)c2)c2ccccc2[n+]1[O-]`: the Potency was 1.3 µM (active).
With `Cc1cc(C)cc(Oc2ccc(NC(=O)C3CC=CCC3C(=O)O)cc2)c1` (stereo unspecified), the Potency was 1.3 µM (active).
The same measure, in the same setting: then `CC(NC(=O)COc1cccnc1[N+](=O)[O-])c1ccc(Cl)cc1` (stereo unspecified), with 5.16 µM (active); and `Cc1nc2ccccn2c1C(=O)N/N=C/c1ccc([N+](=O)[O-])o1`, with 1.83 µM (active); and `Cc1ccc(CN=c2c([N+](=O)[O-])nn(-c3ccc4c(c3)OCCO4)n2O)cc1`, with 3.65 µM (active).
Regarding `CCn1nc(-c2ccc(C)cc2)nc2c(=O)n(C)c(=O)nc1-2`, the Potency is 0.206 µM (active).
Same read-out and setting: then `CCCCC(=O)Nc1ncc([N+](=O)[O-])s1`, with 0.23 µM (active); and `CCOn1c(=O)c(-c2cccc([N+](=O)[O-])c2)[n+]([O-])c2ccccc21`, with 1.03 µM (active); and `CCOC(=O)N=Nc1c2ccccc2c2nc3no[nH]c3nc12`, with 0.365 µM (active).
For the compound `O=C1c2ccccc2C(=O)C1c1cc2ccccc2cn1`, the Potency was 1.45 µM (active).
In the case of `COc1cc(C(=S)N2CCOCC2)ccc1OC(=O)/C=C/c1ccco1`, the “activity change, negative = killing” value is 7.28% (inactive).
Take `COc1ccc(-c2ncn(CCC#N)c2[N+](=O)[O-])cc1`: the Potency is 0.206 µM (active).
For `CCOC(=O)C1=C(C)N=c2s/c(=C/c3cccc([N+](=O)[O-])c3O)c(=O)n2C1c1cc(OC)c(OC)c(OC)c1` (stereo unspecified), the Potency was 2.9 µM (active).
Regarding `CCOc1ccc(-c2cc(C(=O)N3CCN(c4ccccn4)CC3)c3ccccc3n2)cc1`, the Potency is 1.63 µM (active) and 1.45 µM (active) and 3.26 µM (active).
As for `O=c1c2c([N+](=O)[O-])cc([N+](=O)[O-])cc2nc2ccccn12`, the Potency was 2.59 µM (active).
Take `O=[N+]([O-])c1cncc([N+](=O)[O-])c1Nc1cccc(O)c1`: the Potency is 3.26 µM (active).
With `NC(=O)c1ccsc1NC(=O)c1ccc([N+](=O)[O-])o1`, the Potency was 1.3 µM (active).
`CCCOC(=O)/C(=C\c1ccc([N+](=O)[O-])o1)NC(=O)c1ccccc1`: the Potency is 0.729 µM (active).
On to `CCOc1ccc(-n2c(C)c(C(C)=O)c3cc(O)ccc32)cc1`, for which the “activity change, negative = killing” value is 5.94% (inactive).
On to `O=C(COc1cccnc1[N+](=O)[O-])Nc1cc(S(=O)(=O)N2CCCCC2)ccc1Cl`, for which the Potency was 1.45 µM (active).
